# rTrxR1 inhibitor: inhibitors of rat thioredoxin reductase 1; actives 1% (n = 390,000); O89049; AID 588453; recombinant rTrxR1, NADPH fluorescence consumption, selenite substrate; Potency, µM (series often up to 114 µM), inactives show top-dose activity change, negative = inhibition, hits mostly inhibitors; further: on the % scale 0 is the no-effect control and ±100 the full control effect; nearly all actives have a fitted effect of over 65% in size
#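 Rat TrxR1 (90 nM in the dispensed reagent) was pre-reduced with 400 uM NADPH for 5 min at room temperature, then incubated with compound for 15 min. After 400 uM selenite was added, NADPH fluorescence (Ex 340/Em 450 nm) was followed for 8 min.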
# IDH1 R132H inh: blocks human mutant IDH1 R132H enzyme; O75874; IDH1-R132H enzyme, NADPH consumption, diaphorase/resazurin fluorescence; Potency, µM (doses to about 76.6 µM), inactives show at the highest dose activity change, negative = inhibition, actives largely listed as inhibitors; actives 0.093% (n = 390,000); AID 602179; further: on the % scale 0 is the no-effect control and ±100 the full control effect; nearly all actives have a fitted effect of over 65% in size
# Target sequence (O75874 whole entry R132H, stated change not applied): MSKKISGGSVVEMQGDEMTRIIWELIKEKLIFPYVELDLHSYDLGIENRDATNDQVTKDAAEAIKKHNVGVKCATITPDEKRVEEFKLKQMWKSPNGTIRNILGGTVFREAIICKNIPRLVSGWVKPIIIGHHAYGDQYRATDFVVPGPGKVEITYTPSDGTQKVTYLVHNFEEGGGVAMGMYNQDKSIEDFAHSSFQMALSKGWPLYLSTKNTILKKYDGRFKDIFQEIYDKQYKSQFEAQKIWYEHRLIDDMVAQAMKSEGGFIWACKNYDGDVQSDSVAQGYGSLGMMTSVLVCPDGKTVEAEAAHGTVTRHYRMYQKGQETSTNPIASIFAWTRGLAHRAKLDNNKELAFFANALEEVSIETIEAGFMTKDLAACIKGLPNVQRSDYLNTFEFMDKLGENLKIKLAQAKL
#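 IDH1-R132H (0.5 ug/mL) preincubated 30 min with compound, then NADPH (0.016 mM) and alpha-KG (2 mM) added; 80 min at RT, pH 7.5. Remaining NADPH coupled via diaphorase/resazurin to fluorescence (540/590 nm); concentration-response curves normalized to no-enzyme control.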
# Nrf2 block: blocks Nrf2 signaling | A549 ARE-Fluc reporter, luciferase luminescence, 18-24 h | actives 2.1% (n = 360,000) | Potency, µM (highest dose often 46 µM), inactives show at the top dose activity change, negative = inhibition, usual class: inhibitors; further: on the % scale 0 is the no-effect control and ±100 the full control effect; nearly all actives have a fitted effect of over 60% in size
#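 In this cell-based qHTS, ARE-driven firefly luciferase in A549 cells reports Nrf2 activity; the luminescent signal after BugLite lysis is the measured value, with a prior CellTiter-Fluor read for cell health.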
# TrxR1 substrate: rat thioredoxin reductase 1 substrate activity; purified TrxR1 substrate turnover, NADPH consumption readout; Potency, µM (titrated, usually from 114 µM), without a hit: at the top dose activity change, negative = substrate turnover; AID 588456; actives 0.01% (n = 390,000); further: on the % scale 0 is the no-effect control and ±100 the full control effect; nearly all actives have a fitted effect of over 50% in size
#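 Rat TrxR1, dispensed at 90 nM, was prereduced with 400 uM NADPH (final) for 5 min at ~22 deg C, then incubated with compound 15 min before 400 uM selenite. A first-read NADPH fluorescence drop versus no-compound background flagged substrates.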
# Mito fusion yeast: blocks mitochondrial division or promotes mitochondrial fusion; S. cerevisiae fusion-defective mutant growth rescue, CellTiterGlo 48 h; Potency, µM (doses to about 46.1 µM), inactives show at the top dose growth rescue (activation), most hits filed as activators; actives 0.23% (n = 320,000); AID 485298; further: % of control where 0% means no effect; nearly all actives have a fitted effect of over 45% in size
#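 S. cerevisiae fusion-defective temperature-sensitive mutants (e.g. fzo1-1, mgm1-5) grown 48 h at 37C in YPEG (ethanol/glycerol non-fermentable) medium with 23 nl compound per well; growth rescue read as CellTiterGlo luminescence.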
# A549 tox: A549 cytotoxicity, counter-screen for Nrf2 inhibitors; A549 ARE-Fluc cells, CellTiter-Fluor viability, 18-24 h; Potency, µM (titrated, usually from 46 µM), for the others: at the top dose activity change, negative = cytotoxicity, actives largely listed as inhibitors; actives 0.16% (n = 390,000); AID 504648; further: on the % scale 0 is the no-effect control and ±100 the full control effect
#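 Cytotoxicity counterscreen: CellTiter-Fluor fluorescence was measured in A549 ARE_Fluc cells after 18-24 h of compound exposure in a concentration series. The subsequent BugLite luminescent read reports ARE-luciferase activity.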
# Starred values were filed as active, the others as inactive; ? = inconclusive; · = no result given; [ ] = another dose, or the depositor's remark. Compounds with a hit are over-represented: about 3.1% of the library has one in this group of screens. The call rests on the fitted dose curve; in most records, active means well fitted curve in the direction sought with a large enough effect; inconclusive means small, poorly fitted or top-dose-only effect, or another doubt; inactive means no such curve, though single readings can be large; an effect the other way counts as inactive or inconclusive. Potency means the concentration at half of the fitted maximal effect.
SMILES,rTrxR1 inhibitor,IDH1 R132H inh,Nrf2 block,TrxR1 substrate,Mito fusion yeast,A549 tox
CCCC(c1nnnn1C(C)(C)C)N1CCN(Cc2ccccc2OC)CC1 (centres undefined),-16.4%,0.0%,2.9%,-11.6%,18.6%,-2.9%
O=C(NN1C(=O)/C(=C/C=C/c2ccco2)SC1=S)c1ccncc1,12.6µM*,-9.1%,-1.6%,-7.4%,-0.6%,-6.9%
COc1ccc(-n2c(=S)[nH]c3cc(C(=O)Nc4ccc(F)cc4)ccc3c2=O)c(OC)c1,-1.7%,1.5%,20.6µM*,-1.1%,-1.3%,1.4%
Cc1cc(=O)oc2cc(OCCCN3C(=O)c4ccccc4C3=O)ccc12,15.1%,1.1%,0.3%,6.8%,1.4%,-1.7%
Cc1ccc2ccc(C(Nc3ccccn3)c3ccccc3)c(O)c2n1 (centres undefined),?,9.9%,?,0.1%,1.0%,-22.9%
O/N=C(/C[n+]1csc2ccccc21)c1ccccc1,20.6%,·,·,-7.6%,·,·
O=C(c1ccccc1O)N(Cc1ccccc1)Cc1cccs1,·,·,17.9%,·,·,1.8%
O=C(Nc1cccc(-c2csc(-c3ccccc3)n2)c1)c1cccs1,-4.3%,2.9%,16.4µM*,7.7%,?,0.0%
COc1cc(/C=C2\SC(=O)N(Cc3ccc(F)cc3)C2=O)cc([N+](=O)[O-])c1O,-19.4%,19.0%,?,-6.3%,2.4%,?
COc1cccc(NC(=O)C2CCN(S(=O)(=O)c3ccc4c(c3)CC(C)N4C(C)=O)CC2)c1 (centres undefined),7.1%,7.6%,?,-1.3%,-4.2%,-4.2%
CN1c2ccccc2C(C)(C)C12CC(CCl)=NO2 (centres undefined),25.1µM*,4.4%,-19.7%,-1.8%[57.1 µM],1.3%,-7.7%
N#CC1=C(N)C(C#N)(C#N)[C@H](c2c(F)cccc2F)[C@H]2CC3(CC=C12)OCCO3,?,-5.4%,·,-8.6%,-18.5%,-23.0%
N#CC1=C(NC=NCc2ccccc2)Oc2ccc3ccccc3c2C1c1ccccc1 (centres undefined),·,·,18.4µM*,·,·,-23.2%
Cc1cn2c(=O)c(S(=O)(=O)NC(C)c3ccccc3)c(C)nc2s1 (centres undefined),5.6%,4.6%,?,22.9%,·,10.8%
CC1(C)S[C@@H]2C(C(=O)O)NC(=O)N2C1C(=O)O (some centres undefined),7.8%,·,·,-1.0%,·,·
Cc1ccc(CSc2nnc(SCC(=O)N/N=C/C=C/c3ccccc3[N+](=O)[O-])s2)cc1,-7.5%,2.8%,?,-12.6%,0.1%,12.0%
Cc1cc(C)nc(NC(=NCCc2c[nH]c3ccc(Cl)cc23)NC(=O)c2ccccc2C)n1,17.9%,-3.0%,-25.0%,-1.0%,·,-7.5%
CCOC(=O)C1=C(COC(=O)/C=C/c2ccc(C)o2)NC(=O)NC1C (centres undefined),50.1µM*,6.0%,8.0%,-10.7%,-0.1%,3.9%
O=[n+]1c2c(n([O-])c3cc(F)c(F)cc31)CCCC2,3.55µM*,-1.9%,5.7%,-8.0%,-1.2%,-1.5%
Cc1ccc2c(c1)c1c(c(=O)n(-c3cccc(Cl)c3)c(=O)n1CC(=O)NCC1CCCO1)n2C (centres undefined),9.1%,9.3%,?,20.8%,·,-2.4%
CCCCNC(=O)CCCN1C(=O)CCn2nc(-c3cccn3C)cc21,19.9%[57.1 µM],-3.6%,·,-0.5%[57.1 µM],·,10.1%
CCOc1ccc(Cn2nnc(C(=O)Nc3cccc(SC)c3)c2N)cc1,6.3%,-8.0%,16.4%,1.6%,·,-9.7%
COc1cccc(N2CCN(C(=O)c3cc4cc5cc(C)ccc5nc4s3)CC2)c1,24.8%[57.1 µM],-6.5%,·,4.8%[57.1 µM],·,-1.3%
Cc1ccc(S(=O)(=O)/C(C#N)=C/c2c[nH]c3ccccc23)cc1,-8.6%[57.1 µM],-6.5%,16.4µM*,-2.0%[57.1 µM],-9.2%,-22.7%
N.N.N.N.N.N.N.N.N.N.N.N.N.N.O.O.[Ru+4].[Ru+5].[Ru+5],?,·,·,?,-39.5%,·
SMILES,rTrxR1 inhibitor,IDH1 R132H inh,Nrf2 block,TrxR1 substrate,Mito fusion yeast,A549 tox
CCN1CCOC(=O)C1CC(=O)Nc1cc(C)ccc1OC (centres undefined),11.2µM*,-6.7%,-26.4%,5.2%[11.4 µM],·,-0.3%
COc1cc(CCNC(=O)c2ccc3c(c2)c(C)c(C)n3Cc2cccc(C)c2)cc(OC)c1OC,12.0%[57.1 µM],-10.9%,-17.1%,-0.9%[57.1 µM],·,?
O=C(NCCCc1nc2ccccc2n1CCCCOc1ccccc1)C1CCCCC1,7.4%,·,?,-5.9%,·,?
CCOC(=O)c1cc(OC(=O)c2ccccc2)n(-c2ccccc2)n1,-5.1%,-8.8%,-24.7%,-5.2%,0.2%,-1.1%
CC(=O)N(CCC(c1ccccc1)c1ccco1)Cc1cccs1 (centres undefined),25.1µM*,10.9%,?,-0.7%,21.3%,-2.4%
Cc1cc(-c2ccccc2)nc(N/N=C/c2ccc(O)cc2)n1,-11.3%[57.1 µM],-5.4%,-27.8%,-8.0%[57.1 µM],-6.4%,-8.1%
COc1cccc(/C=N/Nc2ncnc3scc(-c4ccccc4)c23)c1OC,-9.6%,0.9%,13µM*,-5.8%,7.7%,10.3%[1.84 µM]
Cc1ccc(Nc2nc(N)nc(CN3CCCCCC3)n2)cc1,?,2.7%,11.8%,3.9%,-5.1%,-7.6%
O=C(COC(=O)c1ccc2c(c1)OCO2)NC1CCS(=O)(=O)C1 (centres undefined),79.4µM*,0.3%,10.5%,11.4%,4.3%,1.3%
COc1cc2c(NC3CCN(C(C)C)CC3)nc(N3CCCN(C)CC3)nc2cc1OCCOCCN1CCCC1,-19.2%,·,·,110.4%,·,·
Cc1nn(C)c(Cl)c1S(=O)(=O)N(Cc1ccco1)c1ncnc2nc[nH]c12,-25.4%,·,-13.6%,-5.5%,·,6.8%
COc1ccccc1CNC(=O)c1ccc2nc3[nH]c4ccccc4c3nc2c1,1.6%,6.0%,14.6µM*,-9.1%,-4.5%,?
Cc1cccc(-c2noc(CCCC(=O)NC3CCCC3)n2)c1,14.9%,4.3%,9.2µM*,7.4%,21.3%,1.6%
Cc1cccc(NCc2ccc(O)c3ncccc23)c1,0.794µM*,7.7%,?,4.1%,1.7%,-24.3%
CCN(CC)CCN1C(=O)C(=O)/C(=C(/O)c2ccc3c(c2)CC(C)O3)C1c1ccc(OC)cc1 (centres undefined),44.7µM*,-5.5%,8.9%,-18.3%,-1.0%,-2.9%
COc1cc(C(=O)OCC(=O)NC2CCS(=O)(=O)C2)c([N+](=O)[O-])cc1OC (centres undefined),3.6%[57.1 µM],1.1%,-9.5%,-2.7%[57.1 µM],-0.2%,2.6%
CCC1CCCCN1S(=O)(=O)c1ccc(C(=O)Nc2nnc(-c3cccs3)o2)cc1 (centres undefined),-23.8%,-2.6%,5.01µM*,-21.5%,1.7%,?
COCCCn1c(C)nc2c(c1=O)c1nc3ccccc3nc1n2CCc1ccccc1,-8.2%,11.6%,8.2µM*,108.5%,1.6%,-10.9%
O=C1C=C(c2c(O)ccc3ccccc23)c2ccccc2C1=O,?,24.2%,-0.6%,79.4µM*,·,-9.6%
CCOc1cc(/C=C(\C#N)C(=O)Nc2cccc(C(=O)O)c2)ccc1OCc1ccccc1Cl,16.0%,32.9µM*,-1.2%,4.2%,24.8%,-3.8%

# Screens deposited in PubChem by National Center for Advancing Translational Sciences (NCATS).
